PubChem BioAssay (EPA / NIEHS)
The source made the active and inactive calls. How the source made its calls: active means hit-call score of the fitted dose curve at least 0.9, where 1 is the maximum; inactive means score below 0.9.

Assays:
[1] = read-out: Tumor necrosis factor receptor superfamily member 6 (Homo sapiens) (UniProt P25445); experiment: LTEA_HepaRG_FAS: Life Technologies and Expression Analysis (LTEA) Assay for Fas cell surface death receptor (FAS) using HepaRG (AID 2283447); conditions: mRNA level, 48 h; actives raise or lower the signal
Outline: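 Differentiated human HepaRG cells, pre-cultured 48 h, were exposed in duplicate for 48 h to 8-point half-log concentrations (top 100 uM, 0.5% DMSO) in serum-free induction medium; FAS mRNA measured by qRT-PCR, normalized to ACTB/GAPDH/POLR2A, bidirectional fit versus DMSO.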

[2] = read-out: Fatty acid synthase (Homo sapiens) (UniProt P49327); experiment: LTEA_HepaRG_FASN: Life Technologies and Expression Analysis (LTEA) Assay for Fatty Acid Synthase (FASN) using HepaRG (AID 2283448); conditions: mRNA level, 48 h; actives raise or lower the signal
Outline: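 In human HepaRG cultures, 48 h chemical exposure (up to 100 uM, 0.5% DMSO) preceded TaqMan qRT-PCR of FASN.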

[3] = read-out: Cyclin D2 (CCND2), CCND2 (gene 894); experiment: LTEA_HepaRG_CCND2: Life Technologies and Expression Analysis (LTEA) Assay for Cyclin D2 (CCND2) using HepaRG (AID 2283449); conditions: mRNA level, 48 h; actives raise or lower the signal;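 further: CCND2 transcript measured by TaqMan qRT-PCR and normalised to three housekeeping genes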
Outline: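 In this HepaRG study, an eight-point concentration series (max 100 uM, 0.5% DMSO) is applied for 48 h. CCND2 mRNA change is derived by qRT-PCR normalised to ACTB, GAPDH and POLR2A.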

[4] = read-out: Cyclin Dependent Kinase Inhibitor 1A (CDKN1A), CDKN1A (gene 1026); experiment: LTEA_HepaRG_CDKN1A: Life Technologies and Expression Analysis (LTEA) Assay for Cyclin Dependent Kinase Inhibitor 1A (CDKN1A) using HepaRG (AID 2283450); conditions: mRNA level, 48 h; actives raise or lower the signal
Outline: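 Gain or loss of CDKN1A transcript is scored by bidirectional fitting against 0.5% DMSO vehicle. Human HepaRG cultures receive chemicals for 48 h across an 8-point series peaking at 100 uM; expression comes from qRT-PCR.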

[5] = read-out: Cyclin D1 (CCND1), CCND1 (gene 595); experiment: LTEA_HepaRG_CCND1: Life Technologies and Expression Analysis (LTEA) Assay for Cyclin D1 (CCND1) using HepaRG (AID 2283451); conditions: mRNA level, 48 h; actives raise or lower the signal;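 on AC50: TaqMan qRT-PCR transcript level normalised to ACTB GAPDH and POLR2A housekeeping genes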
Outline: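 Expression change is measured by qRT-PCR in HepaRG cells after 48 h treatment across eight concentrations topping at 100 uM, with duplicate wells and DMSO (0.5%) serving as baseline for bidirectional fitting.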

[6] = read-out: catalase (CAT), CAT (gene 847); experiment: LTEA_HepaRG_CAT: Life Technologies and Expression Analysis (LTEA) Assay for catalase (CAT) using HepaRG (AID 2283452); conditions: mRNA level, 48 h; actives raise or lower the signal;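 on AC50: TaqMan qRT-PCR signal normalized to ACTB GAPDH and POLR2A housekeeping genes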
Outline: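 Differentiated HepaRG cells in serum-free induction medium were dosed 48 h in duplicate, eight half-log concentrations from 100 uM in 0.5% DMSO. Transcript measured by TaqMan qRT-PCR, normalised to ACTB/GAPDH/POLR2A, fitted bidirectionally against DMSO.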

[7] = read-out: flavin-containing dimethylaniline monooxygenases 3 (FMO3), FMO3 (gene 2328); experiment: LTEA_HepaRG_FMO3: Life Technologies and Expression Analysis (LTEA) Assay for flavin-containing dimethylaniline monooxygenases 3 (FMO3) using HepaRG (AID 2283453); conditions: mRNA level, 48 h; actives raise or lower the signal;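 on AC50: FMO3 transcript by TaqMan qRT-PCR normalized to ACTB GAPDH and POLR2A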
Outline: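 Eight-point concentration-response in serum-free HepaRG cultures (top 100 uM, 0.5% DMSO, 48 h). Read-out: FMO3 mRNA level normalized to three endogenous control genes, fitted bidirectionally versus vehicle.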

[8] = read-out: Cytochrome P450 (CYP1A1), CYP1A1 (gene 1543); experiment: LTEA_HepaRG_CYP1A1: Life Technologies and Expression Analysis (LTEA) Assay for Cytochrome P450 (CYP1A1) using HepaRG (AID 2283454); conditions: mRNA level, 48 h; actives raise or lower the signal
Outline: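 Using HepaRG cultures with 0.5% DMSO as vehicle, eight-concentration exposures (max 100 uM) lasted 48 h. Transcript levels were measured by TaqMan qRT-PCR and normalized to ACTB, GAPDH and POLR2A.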

[9] = read-out: CFLAR gene, CFLAR (gene 8837); experiment: LTEA_HepaRG_CFLAR: Life Technologies and Expression Analysis (LTEA) Assay for CFLAR gene using HepaRG (AID 2283455); conditions: mRNA level, 48 h; actives raise or lower the signal
Outline: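 Gain- or loss-of-signal changes in CFLAR transcript were fitted bidirectionally relative to 0.5% DMSO. Cells (HepaRG, duplicate wells) were dosed for 48 h across eight half-log concentrations topping at 100 uM; quantitation by TaqMan qRT-PCR.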

[10] = read-out: Forkhead box O1 (FOXO1), FOXO1 (gene 2308); experiment: LTEA_HepaRG_FOXO1: Life Technologies and Expression Analysis (LTEA) Assay for Forkhead box O1 (FOXO1) using HepaRG (AID 2283456); conditions: mRNA level, 48 h; actives raise or lower the signal
Outline: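 Using one lot of HepaRG hepatic cells kept in 0.5% DMSO, the team applied test chemicals in duplicate, half-log dilutions from 100 uM, for 48 h. Expression, normalised to ACTB/GAPDH/POLR2A, was compared with vehicle in either direction.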

[11] = read-out: growth arrest and DNA damage 45 (GADD45A), GADD45A (gene 1647); experiment: LTEA_HepaRG_GADD45A: Life Technologies and Expression Analysis (LTEA) Assay for growth arrest and DNA damage 45 (GADD45A) using HepaRG (AID 2283458); conditions: mRNA level, 48 h; actives raise or lower the signal
Outline: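 Eight-point concentration-response in HepaRG cells: 48 h chemical exposure, 0.5% DMSO vehicle, top dose 100 uM. Normalized qRT-PCR mRNA readout with bidirectional fitting relative to DMSO.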

[12] = CEETOX_H295R_OHPREG: CeeTox H295R High-throughput Steroidogenesis Assay for OH-Pregnenolone (OHPREG) (AID 2283434); conditions: actives raise or lower the signal
Outline: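 Readout: HPLC-MS/MS of 17alpha-hydroxypregnenolone in medium after 48 h chemical exposure of H295R cells pretreated with forskolin. Values fitted bidirectionally relative to DMSO; chemicals reducing viability to 20–70% were retested after 10-fold dilution.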

[13] = CEETOX_H295R_OHPROG: CeeTox H295R High-throughput Steroidogenesis Assay for OH-Progesterone (OHPROG) (AID 2283435); conditions: actives raise or lower the signal;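 on AC50: human adrenal H295R cells primed 48 h with 10 µM forskolin; 17alpha-hydroxyprogesterone secreted into medium measured by HPLC-MS/MS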
Outline: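 Human adrenocortical H295R cells, passage 10 or lower, were treated with chemical for 48 h after forskolin priming, and hormone output in the medium was quantified by LC-MS/MS.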

[14] = CEETOX_H295R_ESTRADIOL: CeeTox H295R High-throughput Steroidogenesis Assay for Estradiol (AID 2283440); conditions: actives raise or lower the signal;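 further: estradiol secreted into medium quantified by LC-MS/MS after dansyl derivatisation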
Outline: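 Readout is estradiol in conditioned medium, quantified by reverse-phase HPLC-MS/MS against a 7-point standard curve. Cells: H295R, forskolin-stimulated, then dosed 48 h in 0.1% DMSO; activity fitted in both directions relative to DMSO.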

[15] = CEETOX_H295R_ESTRONE: CeeTox H295R High-throughput Steroidogenesis Assay for Estrone (AID 2283441); conditions: actives raise or lower the signal;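 further: estrone secreted into medium measured by LC-MS/MS after dansyl derivatization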;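 on AC50: human adrenal H295R cells prestimulated with forskolin for two days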
Outline: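 Forskolin-stimulated H295R cells are treated 48 h with chemical, and estrone in the medium is measured by LC-MS/MS. Activity is fitted in both directions relative to DMSO controls, with chemicals diluted until MTT viability reaches at least 70%.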

[16] = CEETOX_H295R_CORTIC: CeeTox H295R High-throughput Steroidogenesis Assay for Corticosterone (CORTIC) (AID 2283437); conditions: actives raise or lower the signal;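 further: corticosterone secreted into medium quantified by mass spectrometry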;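 on AC50: human H295R adrenal cells prestimulated with forskolin before chemical exposure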
Outline: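 Steps: seed H295R, adhere overnight; 10 uM forskolin 48 h; replace with chemical (0.1% DMSO) 48 h; extract medium with MTBE; quantify corticosterone by HPLC-MS/MS; score bidirectionally vs DMSO.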

[17] = CEETOX_H295R_CORTISOL: CeeTox H295R High-throughput Steroidogenesis Assay for Cortisol (AID 2283438); conditions: actives raise or lower the signal;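 further: cortisol secreted into medium quantified by LC-MS/MS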
Outline: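 Steroidogenesis in H295R, per modified OECD 456: 48 h forskolin (10 uM), then 48 h exposure, 0.1% DMSO. Cortisol by extraction and tandem MS; viability by MTT (570/650 nm); cytotoxic chemicals diluted and re-tested.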

[18] = read-out: Forkhead box O3 (FOXO3), FOXO3 (gene 2309); experiment: LTEA_HepaRG_FOXO3: Life Technologies and Expression Analysis (LTEA) Assay for Forkhead box O3 (FOXO3) using HepaRG (AID 2283459); conditions: mRNA level, 48 h; actives raise or lower the signal
Outline: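 Gene-expression endpoint: FOXO3 transcript level by qRT-PCR in HepaRG cultures treated 48 h with chemicals up to 100 uM (half-log, 0.5% DMSO vehicle).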

Measured: AC50

Sequence of Fatty acid synthase (Homo sapiens) (P49327 whole entry, looked up): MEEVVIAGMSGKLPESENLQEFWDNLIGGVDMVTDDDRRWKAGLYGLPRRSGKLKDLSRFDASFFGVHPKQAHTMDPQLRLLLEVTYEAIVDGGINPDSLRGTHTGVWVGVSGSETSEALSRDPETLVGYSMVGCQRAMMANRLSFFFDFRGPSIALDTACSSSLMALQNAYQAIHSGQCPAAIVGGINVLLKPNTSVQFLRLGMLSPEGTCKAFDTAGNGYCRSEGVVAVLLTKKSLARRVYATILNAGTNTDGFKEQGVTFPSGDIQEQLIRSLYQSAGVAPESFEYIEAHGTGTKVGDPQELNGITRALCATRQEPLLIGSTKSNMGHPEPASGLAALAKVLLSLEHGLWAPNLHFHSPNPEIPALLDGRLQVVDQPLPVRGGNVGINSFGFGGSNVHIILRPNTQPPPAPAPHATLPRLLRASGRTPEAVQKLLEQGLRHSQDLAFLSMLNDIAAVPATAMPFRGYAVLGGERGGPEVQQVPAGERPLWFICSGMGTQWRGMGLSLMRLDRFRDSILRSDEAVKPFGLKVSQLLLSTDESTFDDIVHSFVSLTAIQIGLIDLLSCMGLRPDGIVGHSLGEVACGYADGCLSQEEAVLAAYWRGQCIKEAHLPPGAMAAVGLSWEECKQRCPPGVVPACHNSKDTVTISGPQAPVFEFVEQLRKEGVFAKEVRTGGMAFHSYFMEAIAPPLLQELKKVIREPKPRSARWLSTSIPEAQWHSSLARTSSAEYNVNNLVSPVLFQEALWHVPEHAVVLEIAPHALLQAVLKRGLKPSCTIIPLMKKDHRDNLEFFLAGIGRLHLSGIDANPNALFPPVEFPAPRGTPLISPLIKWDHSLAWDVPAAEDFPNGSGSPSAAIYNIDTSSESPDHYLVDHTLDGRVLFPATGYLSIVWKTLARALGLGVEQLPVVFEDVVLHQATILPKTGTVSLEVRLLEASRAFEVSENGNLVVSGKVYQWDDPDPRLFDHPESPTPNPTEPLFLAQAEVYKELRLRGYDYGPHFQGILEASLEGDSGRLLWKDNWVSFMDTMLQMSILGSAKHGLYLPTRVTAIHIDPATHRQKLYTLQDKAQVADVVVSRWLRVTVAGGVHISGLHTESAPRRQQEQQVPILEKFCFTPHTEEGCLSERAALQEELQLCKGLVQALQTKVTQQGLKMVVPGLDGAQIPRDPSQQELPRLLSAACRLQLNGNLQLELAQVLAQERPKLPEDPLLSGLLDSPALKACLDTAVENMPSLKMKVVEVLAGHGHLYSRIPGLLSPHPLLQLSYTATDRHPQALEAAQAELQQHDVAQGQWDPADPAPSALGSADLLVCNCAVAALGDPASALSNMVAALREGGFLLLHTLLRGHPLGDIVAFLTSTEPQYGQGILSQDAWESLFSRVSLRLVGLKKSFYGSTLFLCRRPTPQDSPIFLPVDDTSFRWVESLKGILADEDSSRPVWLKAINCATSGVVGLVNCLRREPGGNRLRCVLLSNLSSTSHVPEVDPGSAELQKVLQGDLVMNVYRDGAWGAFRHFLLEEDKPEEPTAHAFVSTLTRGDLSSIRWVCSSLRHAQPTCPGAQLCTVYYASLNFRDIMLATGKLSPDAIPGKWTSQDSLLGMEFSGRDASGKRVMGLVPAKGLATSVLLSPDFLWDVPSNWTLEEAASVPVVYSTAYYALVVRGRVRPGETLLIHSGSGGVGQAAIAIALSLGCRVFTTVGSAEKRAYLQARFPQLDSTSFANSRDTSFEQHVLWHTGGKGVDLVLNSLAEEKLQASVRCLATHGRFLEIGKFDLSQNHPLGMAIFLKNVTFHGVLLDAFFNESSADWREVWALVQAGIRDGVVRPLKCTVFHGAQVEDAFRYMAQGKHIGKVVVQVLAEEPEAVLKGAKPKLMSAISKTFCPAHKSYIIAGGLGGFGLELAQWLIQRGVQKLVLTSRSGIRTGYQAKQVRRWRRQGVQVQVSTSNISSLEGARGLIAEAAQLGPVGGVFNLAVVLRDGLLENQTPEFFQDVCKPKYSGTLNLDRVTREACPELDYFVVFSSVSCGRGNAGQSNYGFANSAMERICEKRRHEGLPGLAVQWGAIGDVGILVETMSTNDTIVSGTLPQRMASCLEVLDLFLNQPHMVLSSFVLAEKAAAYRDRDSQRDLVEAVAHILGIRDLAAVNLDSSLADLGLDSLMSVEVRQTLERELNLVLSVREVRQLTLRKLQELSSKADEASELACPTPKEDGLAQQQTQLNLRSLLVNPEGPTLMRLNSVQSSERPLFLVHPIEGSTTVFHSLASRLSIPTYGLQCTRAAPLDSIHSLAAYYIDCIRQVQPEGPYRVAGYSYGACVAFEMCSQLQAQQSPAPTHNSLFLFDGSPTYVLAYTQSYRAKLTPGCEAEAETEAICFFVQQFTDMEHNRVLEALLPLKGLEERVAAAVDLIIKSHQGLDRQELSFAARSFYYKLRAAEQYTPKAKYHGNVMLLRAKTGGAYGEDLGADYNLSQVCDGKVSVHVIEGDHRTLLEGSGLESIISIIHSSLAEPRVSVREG

Cc1cnc(C2=NC(C)(C(C)C)C(=O)N2)c(C(=O)O)c1 (stereo not drawn)
active: [8] 71.2 µM
inactive: [1] | [2] | [3] | [4] | [5] | [6] | [7] | [9] | [10] | [11]

CCC(C)n1c(=O)[nH]c(C)c(Br)c1=O (stereo not drawn)
active: [2] 14.1 µM | [5] 27.6 µM | [6] 40.4 µM | [7] 29 µM | [8] 5.11 µM
inactive: [12] | [13] | [14] | [15] | [1] | [3] | [4] | [9] | [11]

CCN(CC)c1nc(C)cc(OP(=S)(OC)OC)n1
active: [16] 24.7 µM | [14] 1.22 µM | [15] 1.62 µM | [2] 27.4 µM | [8] 31.1 µM
inactive: [12] | [13] | [17] | [1] | [3] | [4] | [5] | [6] | [7] | [9] | [10] | [11] | [18]

Clc1nc(Cl)nc(Nc2ccccc2Cl)n1
active: [8] 25.5 µM
inactive: [12] | [13] | [16] | [17] | [14] | [15] | [1] | [2] | [3] | [4] | [5] | [6] | [7] | [9] | [11]

CCCN(CC)CC1COC2(CCC(C(C)(C)C)CC2)O1 (stereo not drawn)
inactive: [16] | [17] | [14] | [15] | [1] | [3] | [4] | [5] | [6] | [7] | [9] | [10] | [11] | [18]
active: [12] 0.131 µM | [13] 0.112 µM | [2] 0.274 µM | [8] 50 µM

CN/C(=N\[N+](=O)[O-])NCc1cnc(Cl)s1
inactive: [12] | [13] | [14] | [15] | [1] | [3] | [4] | [5] | [6] | [7] | [8] | [9] | [11]
active: [2] 50 µM

CCNC(=O)NC(=O)C(C#N)=NOC
inactive: [2] | [3] | [4] | [5] | [6] | [7] | [9] | [10]
active: [8] 50 µM | [11] 0.361 µM

CSC(=O)c1c(C(F)F)nc(C(F)(F)F)c(C(=O)SC)c1CC(C)C
active: [7] 86.8 µM | [8] 17.1 µM
inactive: [1] | [2] | [3] | [4] | [5] | [6] | [9] | [10] | [11]

Nc1c(Cl)c(Cl)nc(C(=O)O)c1Cl
inactive: [1] | [2] | [3] | [4] | [5] | [6] | [7] | [9] | [11] | [18]
active: [8] 50 µM

CS(=O)(=O)c1ccc(C(=O)C2C(=O)CCCC2=O)c([N+](=O)[O-])c1
inactive: [1] | [2] | [3] | [4] | [5] | [6] | [7] | [9] | [11] | [18]
active: [8] 19.1 µM

N#Cc1c[nH]cc1-c1cccc2c1OC(F)(F)O2
active: [2] 1.51 µM | [5] 50 µM | [6] 74.9 µM | [7] 71.8 µM | [8] 77.2 µM | [9] 14.7 µM
inactive: [1] | [3] | [4] | [10] | [11]

CC(C)N1C(=O)c2ccccc2NS1(=O)=O
inactive: [1] | [2] | [3] | [4] | [5] | [6] | [7] | [8] | [9] | [11]

COc1cc(OC)nc(NC(=O)NS(=O)(=O)c2ncccc2OCC(F)(F)F)n1
inactive: [1] | [2] | [4] | [5] | [6] | [7] | [9] | [18]
active: [3] 0.223 µM | [8] 21 µM | [11] 50 µM

Nc1c(Cl)c(F)nc(OCC(=O)O)c1Cl
inactive: [1] | [2] | [3] | [4] | [5] | [6] | [7] | [8] | [9] | [10] | [11]

COC(=O)NS(=O)(=O)c1ccc(N)cc1
inactive: [1] | [2] | [3] | [4] | [5] | [6] | [7] | [8] | [9] | [11]

C=CCOC(=O)C(C)(C)OC(=O)c1cc(-n2c(=O)cc(C(F)(F)F)n(C)c2=O)ccc1Cl
inactive: [1] | [2] | [3] | [4] | [5] | [6] | [7] | [8] | [9] | [10] | [11] | [18]

COC(=O)N(C(=O)N1CO[C@@]2(C(=O)OC)Cc3cc(Cl)ccc3C2=N1)c1ccc(OC(F)(F)F)cc1
active: [2] 18.8 µM | [6] 40 µM | [7] 40 µM | [8] 5.08 µM | [9] 29.8 µM
inactive: [1] | [3] | [4] | [5] | [10] | [11] | [18]

CC(C)N1C(=O)N(c2ccccc2)CSC1=NC(C)(C)C
active: [4] 85.2 µM | [6] 75.4 µM | [7] 91.2 µM | [11] 81.2 µM
inactive: [1] | [2] | [3] | [5] | [8] | [9]

COc1ccc(-c2ccccc2)cc1NNC(=O)OC(C)C
active: [8] 75.1 µM
inactive: [1] | [2] | [3] | [4] | [5] | [6] | [7] | [9] | [10] | [11] | [18]
